Bioassay records (PubChem)
A selection: hits, their analogues and other compounds. The true share with any hit is near 3.6%.
Rango dissoc inh: qHTS Assay for Inhibitors of RanGTP induced Rango (Ran-regulated importin-beta cargo) - Importin beta complex dissociation; Snurportin-1 (Homo sapiens) + GTP-binding nuclear protein Ran (Homo sapiens) + Importin …; Biochemical FRET Rango-importin beta, RanGTP-induced dissociation; Potency, µM (doses to about 46.1 µM), without a hit: top-dose activity change, negative = inhibition; 340,000 tested, 0.071% active; AID 540253, 2011; calls by dose curve; also: potency is read from the fitted curve at half-maximal effect; % of control where 0% means no effect; nearly all actives have a fitted effect of over 45% in size
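Quantitative HTS using a FRET biosensor: 0.1 uM Rango, 0.25 uM importin beta, 0.6 uM Ran, 2 mM GTP, 0.2 uM RCC1 final, PBS with DTT, Tween-20 and BSA. Post-read taken 45 min after Ran addition.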
PLK1 PBD inh: qHTS for Inhibitors of PLK1-PDB (polo-like kinase 1 - polo-box domain): Primary Screen | Serine/threonine-protein kinase PLK1 (Homo sapiens), P53350 | Plk1 PBD binding of FITC phosphopeptide, fluorescence polarization | Potency, µM, without a hit: max response, negative = inhibition, actives largely listed as inhibitors | 360,000 tested, 2.8% active; also: potency is read from the fitted curve at half-maximal effect; series mostly up to about 57 µM; % is scaled to controls: 0 for no effect and ±100 for the full control effect; nearly all actives have a fitted effect of over 65% in size
Target sequence (P53350 whole entry, looked up, the tested form may be a part): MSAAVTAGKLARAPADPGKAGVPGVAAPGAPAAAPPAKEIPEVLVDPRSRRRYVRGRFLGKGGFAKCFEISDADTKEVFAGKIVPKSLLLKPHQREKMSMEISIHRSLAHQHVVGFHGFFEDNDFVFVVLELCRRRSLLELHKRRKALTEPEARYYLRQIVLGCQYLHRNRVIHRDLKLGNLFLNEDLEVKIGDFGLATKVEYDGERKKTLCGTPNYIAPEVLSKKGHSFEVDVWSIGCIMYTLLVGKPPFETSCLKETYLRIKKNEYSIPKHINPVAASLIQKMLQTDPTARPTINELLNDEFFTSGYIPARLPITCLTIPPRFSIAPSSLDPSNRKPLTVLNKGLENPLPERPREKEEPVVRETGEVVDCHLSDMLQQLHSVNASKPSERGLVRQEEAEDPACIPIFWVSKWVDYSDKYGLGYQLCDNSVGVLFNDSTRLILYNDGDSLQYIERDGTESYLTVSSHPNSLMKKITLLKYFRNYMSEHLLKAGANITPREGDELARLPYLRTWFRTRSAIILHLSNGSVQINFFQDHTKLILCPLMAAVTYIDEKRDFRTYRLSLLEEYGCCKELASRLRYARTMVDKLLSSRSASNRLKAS
PI5P4K alpha inh: qHTS for Inhibitors of phosphatidylinositol 5-phosphate 4-kinase (PI5P4K). Phosphatidylinositol 5-phosphate 4-kinase type-2 alpha (Homo sapiens), P48426. PI5P4Kalpha enzyme, ADP-Glo luminescence, 60 min; active compounds read low. max response, %. 330,000 tested, 1.2% active. AID 652105, 2013; active = max response of -50% or lower; inconclusive = between -30% and -50%; inactive = -30% or higher; also: value at the top dose of about 77 µM; % is scaled to controls: 0 for no effect and ±100 for the full control effect
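Enzyme plus substrate dispensed, test compounds pinned in, then ATP (5 microM final) added. After 60 min at RT, ADP-Glo reagent 1 for 45 min and reagent 2 for 30 min preceded luminescence imaging.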
Rango complex inh: qHTS Assay for Inhibitors of Rango (Ran-regulated importin-beta cargo) - Importin beta complex formation. Importin subunit beta-1 (Homo sapiens), Q14974. Rango CFP/YFP FRET sensor + importin beta, 45 min. Potency, µM (highest dose often 92.2 µM), without a hit: at the highest dose inhibition of complex formation. 340,000 tested, 0.031% active; calls by dose curve;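 also: potency is read from the fitted curve at half-maximal effect; 0% = DMSO wells and 100% = buffer wells lacking importin beta; nearly all actives have a fitted effect of over 15% in size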
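FRET biosensor Rango (snurportin 1 IBB between N-terminal EYFP and C-terminal Cerulean), 50 nM in PBS/1 mM DTT/0.02% Tween-20/0.1% BSA, preincubated 5 min RT with compound; 0.125 microM importin beta added, 45 min RT, CFP/YFP FRET ratio read.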
KAT2A inh: qHTS Assay for Inhibitors of GCN5L2; Histone acetyltransferase KAT2A (Homo sapiens), Q92830; GCN5L2 HAT assay, ThioGlo1 CoA-SH fluorescence; Potency, µM (doses to about 58.9 µM), for the others: top-dose activity change, negative = inhibition, hits mostly inhibitors; 390,000 tested, 0.21% active; AID 504327, 2011; also: potency is read from the fitted curve at half-maximal effect; % is scaled to controls: 0 for no effect and ±100 for the full control effect
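Titration-based screen in which CoA formation is detected via maleimide probe ThioGlo1 (50uM) turning fluorescent on thiol reaction; substrates H3(1-25) 75uM and acetyl-CoA 70uM, GCN5L2 20nM, 20 min incubation at room temperature.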
VDR inhibitor: Inhibitors of the vitamin D receptor (VDR): qHTS; VDR-SRC2-3 peptide fluorescence polarization, 2 h; Potency, µM, for inactives: max response, negative = inhibition, most hits filed as inhibitors; Vitamin D3 receptor (Homo sapiens), P11473; 400,000 tested, 0.93% active; AID 504847, 2011; also: potency is read from the fitted curve at half-maximal effect; % is scaled to controls: 0 for no effect and ±100 for the full control effect
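Fluorescence polarization assay of small-molecule disruption of VDR binding to coregulator peptide SRC2-3. Compounds and controls pin-transferred, then read after 2 h incubation at ambient room temperature.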
USP1 UbRho: Inhibitors of USP1/UAF1: Hit Validation in Primary Assay. shares compounds with VDR inhibitor. Ub-Rhodamine cleavage, fluorescence kinetic read. Potency, µM (titrated, usually from 114 µM), without a hit: at the top dose activity change, negative = inhibition, usual class: inhibitors. 50 tested, 50% active. AID 540327, 2011
VDR confirm: qHTS for Inhibitors of the vitamin D receptor (VDR): Hit Validation in Primary Screen; shares compounds with VDR inhibitor; VDR-coactivator inhibition assay, qHTS confirmation; Potency, µM, most hits filed as inhibitors; 840 tested, 89% active; also: potency is read from the fitted curve at half-maximal effect
VDR FP fluor: qHTS for Inhibitors of the vitamin D receptor (VDR): Hit Validation using a Fluorescein Assay | VDR-coactivator binding, fluorescein fluorescence polarization | 840 tested, 48% active | shares compounds with VDR inhibitor | AID 602200, 2012 | Potency, µM (titrated, usually from 57.1 µM), without a hit: at the top dose activity change, negative = inhibition, actives largely listed as inhibitors; also: potency is read from the fitted curve at half-maximal effect
VDR bla: qHTS for Inhibitors of the vitamin D receptor (VDR): Hit Validation using a Beta-Lactamase Assay | 840 tested, 23% active | AID 602202, 2012 | shares compounds with VDR inhibitor | Potency, µM (top dose mostly 46.1 µM), inactives show at the top dose activity change, negative = inhibition, most hits filed as inhibitors | VDR beta-lactamase reporter cells, FRET ratio; cells co-treated with VDR agonist LG190178; also: potency is read from the fitted curve at half-maximal effect; % is scaled to controls: 0 for no effect and ±100 for the full control effect
VDR viability: qHTS for Inhibitors of the vitamin D receptor (VDR): Hit Validation using a Cytotoxicity Assay; shares compounds with VDR inhibitor; cytotoxicity counter-screen, cell viability, qHTS; Potency, µM (titrated, usually from 48.3 µM), for the others: top-dose activity change, negative = cytotoxicity, most hits filed as cytotoxic; 840 tested, 18% active; AID 602204, 2012;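 also: potency is read from the fitted curve at half-maximal effect; plate controls were DMSO for no effect and high-concentration cycloheximide for full effect; nearly all actives have a fitted effect of over 75% in size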
* = called active by the depositor; ? = inconclusive; · = no result shown. Unless noted, calls follow the shape of the dose curve; as a rule, active = well fitted curve in the direction sought with a large enough effect; inconclusive = small, poorly fitted or top-dose-only effect, or another doubt; inactive = no such curve, though single readings can be large; an effect the other way counts as inactive or inconclusive.

SMILES	Rango dissoc inh	PLK1 PBD inh	PI5P4K alpha inh	Rango complex inh	KAT2A inh	VDR inhibitor	VDR confirm	VDR FP fluor	VDR bla	VDR viability	others
COc1ccc(Nc2nc(C)cc(C)c2C#N)cc1	-0.1%	-1.5%	4.2	-1.1%	-4.8%	-1.9%	·	·	·	·
CCOC(=O)/C(=C\c1cccc(O)c1)c1nc2sc(C)c(C)c2c(=O)[nH]1	-3.8%	4.74µM*	?	0.5%	-6.5%	44.7µM*	3.36*	?	20.6µM*	?
CCOC(=O)c1cccc(NC(=O)NCCc2c(C)nn(C)c2C)c1	·	·	·	·	12.6%	9.8%	·	·	·	·
Oc1cc2c(cc1C(c1ccc(Br)cc1)N1CCCC1)OCO2 (stereo not drawn)	-4.5%	1.5µM*	-102.3*	-0.8%	-4.7%	39.8µM*	13.4*	10µM*	-3.6%	?
Cc1ccc(C(CC(=O)NCC2(c3ccccc3)CCCC2)c2ccccc2)c(O)c1 (stereo not drawn)	·	·	·	·	-6.4%	?	·	·	·	·
COc1cccc(CNC(=O)C2CCN(C(=O)N3CCOc4ccc(Cl)cc43)CC2)c1OC	·	·	·	·	-12.6%	1.8%	·	·	·	·
CC1=C(CO)C(=O)OC([C@@H](C)C2CC[C@H]3C4C[C@H]5O[C@]56[C@@H](O)C=CC(=O)[C@]6(C)C4CC[C@]23C)C1 (stereo partly drawn)	1.1%	-28.8%	?	-0.6%	-16.5%	17.8µM*	11.9*	10µM*	5.8µM*	?
CCOc1ccc(NC(=O)CC2C(=O)N(c3ccccc3)C(=O)N2C2CCCC2)cc1 (stereo not drawn)	·	·	·	·	-6.6%	12.7%	·	·	·	·
Cc1cc(C=C2C(=O)c3ccccc3C2=O)c(C)n1C	?	-13.6%	-14.9	?	-9.4%	-18.8%	·	·	·	·
O=C(/C=C/c1cccc(Cl)c1)c1nc2ccccc2[nH]1	5.9%	?	-26.4	2.7%	-17.3%	44.7µM*	8.44*	?	?	?
N#CC1=C(S)N(c2ccc(F)cc2)C(c2cccs2)NC1=O (stereo not drawn)	0.5%	-15.9%	-2.9	-1.1%	1.8%	?	·	·	·	·
c1ccc(-c2ccc(C3=Nn4c(Cn5nnc6ccccc65)nnc4SC3)cc2)cc1	0.8%	4.74µM*	?	-1.6%	?	?	14.1*	10µM*	-9.3%	-9.5%
C=CCOc1c(/C=N\NC(N)=O)cccc1OC	17.6%	-14.5%	2.1	2.4%	1.3%	4.2%	·	·	·	·
CC1=NN(c2ccccc2)C(=O)/C1=C\c1cn(-c2ccccc2)nc1C	14.5%	-15.5%	1.2	-3.4%	-6.1%	2.6%	·	·	·	·
CCCCC(=O)Nc1ccccc1Oc1ccccc1	15.6%	-5.0%	-0.5	0.8%	2.2%	2.2%	·	·	·	·
COc1cc2c(cc1OC)-c1cc3nc4ccccc4nc3n1C(C)(C)C2	·	·	·	·	?	7.08µM*	20*	?	?	-8.2%	USP1 UbRho=46.9µM*
COc1ccc(/C=C2\C(=O)ON=C2c2ccccc2)cc1OC	13.8%	2.99µM*	-62.2*	0.1%	-21.9%	35.5µM*	18.9*	?	-14.7%	-1.7%
COc1ccccc1CNC(=O)CSC1=NCCS1	1.9%	?	1.9	9.8%	-11.7%	?	·	·	·	·
O=C1NN(c2ccc(F)c(Cl)c2)C(=O)/C1=C\c1cccc(OC(=O)c2cccs2)c1	-7.5%	1.06µM*	-82.3*	0.1%	-22.9%	22.4µM*	10.6*	?	-18.2%	-8.9%
CC(C)c1cc(-c2nc(-c3ccc(Cl)cc3)no2)n[nH]1	·	·	·	·	-4.4%	2.0%	·	·	·	·
COC(=O)/C=c1/sc2nc3ccccc3n2c1=O	-4.7%	2.67µM*	·	-0.5%	?	?	3.16*	2.82µM*	5.7%	5.0%
CC(C)c1nnc(NC(=O)c2nc(S(=O)(=O)Cc3ccccc3)ncc2Cl)s1	-5.1%	?	-9.6	-0.8%	-6.9%	15.8µM*	9.47*	7.94µM*	6.51µM*	14.6µM*
CN(C)[C@H]1C(=O)C(C(=O)NCN2CCCC2)=C(O)[C@]2(O)C(=O)C3=C(O)c4c(O)cccc4[C@@](C)(O)[C@H]3C[C@@H]12	·	·	·	·	?	31.6µM*	·	·	·	·	USP1 UbRho=?
Cc1ccc2c(c1)C(=O)C(=O)N2Cc1ccc(C(F)(F)F)cc1	27.1%	?	-27.1	0.1%	-2.3%	25.1µM*	16.8*	10µM*	-9.0%	?
COc1cc(/C=C2\C(=O)N(CCC#N)N=C2C)c(Br)cc1OC(C)C	3.1%	1.68µM*	·	2.2%	-5.8%	?	8.44*	?	19.1%	17.8%
O=C(Nc1nnc(COc2ccc(Cl)cc2)s1)c1ccco1	0.8%	2.67µM*	?	-0.1%	32.7%	28.2µM*	4.23*	?	-16.6%	-5.8%
CN(C)S(=O)(=O)c1ccc2c(c1)/C(=C/c1cc3c([nH]1)CCCC3)C(=O)N2	?	3.0%	-1.5	?	-6.4%	-18.7%	·	·	·	·	USP1 UbRho=46.9µM*
